According to the supplement of paper PMC10849652:
About 8,800 targets were measured; listed, in parts, are those with a hit and a random draw of the rest. About 0.5% of all pairs of compound and target were hits.

Legend:
Assay in all cases: log2 fold change, soluble protein after heating vs DMSO (PISA); higher = thermal stabilisation; K562 lysate, 10 uM; active = over 0.2 and 3.5 SD of the protein, either way, in both replicates (recomputed)
erlotinib = compound: C#Cc1cccc(Nc2ncnc3cc(OCCOC)c(OCCOC)cc23)c1 [erlotinib]
Method in brief: (§1)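 Pellets of K562 cells were dounce-homogenised in PBS pH 7.4 with 1 mM MgCl2, and the crude extract was held at 1 mg/mL protein for a 30 min treatment with 10 μM compound. Aliquots were heated for 3 min over 48°C-58°C and pooled before NP-40 was added to 0.5% at 4°C. The supernatant from 21,000xg for 90 min was quantified by TMTpro 16plex LC-MS/MS with channel sums equalised. Values are reported from duplicates as log-two fold change in thermal stability relative to solvent controls.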

[1] = compound: C/C(=N\NC(=O)C1=CC(=CC=C1)S(=O)(=O)N2CCOCC2)/C3=C(C=CC(=C3)Cl)O
Method in brief: as §1

[2] = compound: C1=CC(=CC=C1C2=NC3=C(N2)C=C(C=C3)C(=O)N)OC4=CC=C(C=C4)Cl
Method in brief: as §1

[3] = compound: C1=CC2=C(C=CC(=C2)/C=C\3/C(=O)NC(=NCC4=CC=CS4)S3)N=C1
Method in brief: as §1

[4] = compound: C1=CC2=NC=CN=C2C=C1/C=C/3\C(=O)NC(=O)S3
Method in brief: as §1

[5] = compound: C1=CC=C(C=C1)C2=NC(=C(N2)C3=CC=NC=C3)C4=CC(=C(C=C4)Cl)O
Method in brief: as §1

[6] = compound: C1=CC=C2C(=C1)C3=NNC4=CC=CC(=C43)C2=O
Method in brief: as §1

[7] = compound: C1CCN(C1)C(=O)NC2=CC=CC(=C2)NC3=NC=C(C(=N3)NCCC4=CN=CN4)Br
Method in brief: as §1

[8] = compound: C1CN(CCC1(CC2=CC=C(C=C2)Cl)N)C3=NC=NC4=C3C=CN4
Method in brief: as §1

IRAK-1-4 Inhibitor I = compound: C1COCCN1CCN2C3=CC=CC=C3N=C2NC(=O)C4=CC(=CC=C4)[N+](=O)[O-] [IRAK-1-4 Inhibitor I]
Method in brief: as §1

ibrutinib = compound: C=CC(=O)N1CCC[C@@H](n2nc(-c3ccc(Oc4ccccc4)cc3)c3c(N)ncnc32)C1 [ibrutinib]
Method in brief: as §1

[9] = compound: CC(=O)c1cnc2ccc(-c3cc(Cl)c(O)c(Cl)c3)nc2c1N[C@H]1CC[C@H](CN(C)C)CC1
Method in brief: as §1

ralimetinib = compound: CC(C)(C)Cn1c(N)nc2ccc(-c3[nH]c(C(C)(C)C)nc3-c3ccc(F)cc3)nc21 [ralimetinib]
Method in brief: as §1

[10] = compound: CC(C)(O)CC(=O)NCCn1ccc2ncnc(Nc3ccc(Oc4cccc(C(F)(F)F)c4)c(Cl)c3)c21
Method in brief: as §1

[11] = compound: CC(C)C1=C2N=C(C=C(N2N=C1)NCC3=CC=CC=C3)NCCCCCCN
Method in brief: as §1

[12] = compound: CC1=C(C(CC(=O)N1)C2=CC=C(C=C2)C(F)(F)F)C(=O)NC3=C(C=C4C(=C3)C=NN4)F
Method in brief: as §1

[13] = compound: CC1=C(C2=C(C=C1)C(=O)C3=CC=CC=C3N2CCCN)C
Method in brief: as §1

[14] = compound: CC1=C(C=C(C=C1)NC(=O)C2=CC(=CC=C2)C(C)(C)C#N)NC3=CC4=C(C=C3)N=CN(C4=O)C
Method in brief: as §1

[15] = compound: CC1=C(C=C(C=C1)NC(=O)C2=CC(=CC=C2)N(C)C)NC(=O)C3=CC=C(C=C3)O
Method in brief: as §1

[16] = compound: CC1=CC=C(C=C1)SC2=C3C=C(SC3=CN=C2)C(=O)N
Method in brief: as §1

Measured: log2 fold change

NGLY1 (UniProt Q96IV0)
inactive: erlotinib 0.022 | [1] -0.064 | [2] -0.031 | [3] -0.01 | [4] -0.009 | [5] 0.009 | [6] -0.063 | [7] -0.001 | [8] -0.011 | IRAK-1-4 Inhibitor I -0.024 | ibrutinib 0 | [9] -0.01 | ralimetinib 0.011 | [10] -0.008 | [11] 0.03 | [12] -0.001 | [13] -0.01 | [14] -0.006 | [15] 0.017 | [16] 0

PAFAH1B3 (UniProt Q15102)
Sequence of UniProt Q15102 (Q15102 whole entry, looked up): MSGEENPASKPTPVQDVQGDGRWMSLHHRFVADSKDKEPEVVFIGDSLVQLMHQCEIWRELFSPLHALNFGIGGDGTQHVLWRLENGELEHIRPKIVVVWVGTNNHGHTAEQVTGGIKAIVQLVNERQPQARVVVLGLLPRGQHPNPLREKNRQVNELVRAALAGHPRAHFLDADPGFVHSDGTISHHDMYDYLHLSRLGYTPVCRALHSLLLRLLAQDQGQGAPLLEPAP
inactive: erlotinib 0.037 | [1] 0.032 | [2] -0.017 | [3] -0.017 | [4] 0.022 | [5] -0.009 | [6] 0.005 | [7] 0.025 | [8] 0.027 | IRAK-1-4 Inhibitor I 0.005 | ibrutinib 0.073 | [9] -0.004 | ralimetinib 0.003 | [10] -0.01 | [11] 0.015 | [12] -0.026 | [13] 0.014 | [14] -0.002 | [15] 0.02 | [16] 0.006

MRPL51 (UniProt Q4U2R6)
inactive: erlotinib -0.067 | [1] -0.05 | [2] -0.027 | [3] 0.08 | [4] -0.036 | [5] -0.039 | [6] 0.036 | [7] -0.006 | [8] -0.09 | IRAK-1-4 Inhibitor I 0.001 | ibrutinib 0.02 | [9] -0.005 | ralimetinib 0.048 | [10] 0.011 | [11] -0.038 | [12] 0.066 | [13] 0.006 | [14] -0.062 | [15] 0.051 | [16] 0.017

NUMBL (UniProt Q9Y6R0)
Sequence of UniProt Q9Y6R0 (Q9Y6R0 whole entry, looked up): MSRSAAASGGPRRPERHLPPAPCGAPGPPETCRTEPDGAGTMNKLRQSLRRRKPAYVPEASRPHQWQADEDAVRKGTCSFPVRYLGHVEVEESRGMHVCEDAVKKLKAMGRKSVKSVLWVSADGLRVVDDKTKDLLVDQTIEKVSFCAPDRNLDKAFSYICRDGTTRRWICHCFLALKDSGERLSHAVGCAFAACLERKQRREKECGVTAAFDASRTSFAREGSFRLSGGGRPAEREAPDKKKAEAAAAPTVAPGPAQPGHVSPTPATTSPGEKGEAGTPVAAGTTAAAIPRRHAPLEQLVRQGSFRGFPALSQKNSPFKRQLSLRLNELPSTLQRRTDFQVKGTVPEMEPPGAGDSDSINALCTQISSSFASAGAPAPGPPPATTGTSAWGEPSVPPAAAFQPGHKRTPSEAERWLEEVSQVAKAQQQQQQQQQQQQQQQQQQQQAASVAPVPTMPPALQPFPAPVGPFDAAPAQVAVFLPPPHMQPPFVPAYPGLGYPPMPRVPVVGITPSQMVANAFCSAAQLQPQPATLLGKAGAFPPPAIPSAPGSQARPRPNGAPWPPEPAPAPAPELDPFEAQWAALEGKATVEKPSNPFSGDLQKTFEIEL
inactive: erlotinib 0.031 | [1] 0.028 | [2] 0.175 | [3] -0.244 | [4] -0.025 | [5] -0.007 | [6] -0.038 | [7] -0.095 | [8] -0.045 | IRAK-1-4 Inhibitor I -0.084 | ibrutinib 0.047 | [9] -0.023 | ralimetinib -0.009 | [10] 0.028 | [11] 0.07 | [12] 0.071 | [13] -0.081 | [14] 0.076 | [15] 0.058 | [16] -0.008

MTOR (UniProt P42345)
inactive: erlotinib 0.02 | [1] 0.031 | [2] -0.058 | [3] -0.022 | [4] 0.038 | [5] 0.025 | [6] -0.018 | [7] -0.012 | [8] 0.003 | IRAK-1-4 Inhibitor I 0.006 | ibrutinib -0.016 | [9] 0.001 | ralimetinib 0.018 | [10] -0.005 | [11] -0.043 | [12] 0.02 | [13] 0.019 | [14] 0.031 | [15] 0.058 | [16] -0.013

MTCH2 (UniProt Q9Y6C9)
Sequence of UniProt Q9Y6C9 (Q9Y6C9 whole entry, looked up): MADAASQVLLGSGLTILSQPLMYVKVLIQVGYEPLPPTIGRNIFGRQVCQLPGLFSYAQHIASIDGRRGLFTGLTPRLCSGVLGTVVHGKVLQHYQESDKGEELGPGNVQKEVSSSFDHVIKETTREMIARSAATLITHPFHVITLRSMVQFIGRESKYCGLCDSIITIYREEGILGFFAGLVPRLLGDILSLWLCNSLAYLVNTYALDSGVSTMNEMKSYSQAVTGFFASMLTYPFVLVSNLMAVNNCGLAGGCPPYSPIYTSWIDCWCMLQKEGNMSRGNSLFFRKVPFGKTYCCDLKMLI
inactive: erlotinib 0.004 | [1] 0.051 | [2] -0.081 | [3] -0.032 | [4] -0.06 | [5] -0.004 | [6] -0.031 | [7] -0.033 | [8] -0.011 | IRAK-1-4 Inhibitor I 0.027 | ibrutinib 0.008 | [9] -0.022 | ralimetinib 0.022 | [10] 0.023 | [11] 0.044 | [12] -0.019 | [13] -0.011 | [14] 0.043 | [15] -0.036 | [16] 0.031

MTHFD1L (UniProt B7ZM99)
inactive: erlotinib 0.026 | [1] -0.001 | [2] 0 | [3] -0.007 | [4] 0.033 | [5] -0.006 | [6] -0.057 | [7] -0.004 | [8] 0.002 | IRAK-1-4 Inhibitor I -0.013 | ibrutinib -0.034 | [9] -0.014 | ralimetinib 0.004 | [10] 0.011 | [11] -0.007 | [12] -0.005 | [13] -0.006 | [14] 0.033 | [15] 0.02 | [16] -0.023

ORC2 (UniProt Q13416)
Sequence of UniProt Q13416 (Q13416 whole entry, looked up): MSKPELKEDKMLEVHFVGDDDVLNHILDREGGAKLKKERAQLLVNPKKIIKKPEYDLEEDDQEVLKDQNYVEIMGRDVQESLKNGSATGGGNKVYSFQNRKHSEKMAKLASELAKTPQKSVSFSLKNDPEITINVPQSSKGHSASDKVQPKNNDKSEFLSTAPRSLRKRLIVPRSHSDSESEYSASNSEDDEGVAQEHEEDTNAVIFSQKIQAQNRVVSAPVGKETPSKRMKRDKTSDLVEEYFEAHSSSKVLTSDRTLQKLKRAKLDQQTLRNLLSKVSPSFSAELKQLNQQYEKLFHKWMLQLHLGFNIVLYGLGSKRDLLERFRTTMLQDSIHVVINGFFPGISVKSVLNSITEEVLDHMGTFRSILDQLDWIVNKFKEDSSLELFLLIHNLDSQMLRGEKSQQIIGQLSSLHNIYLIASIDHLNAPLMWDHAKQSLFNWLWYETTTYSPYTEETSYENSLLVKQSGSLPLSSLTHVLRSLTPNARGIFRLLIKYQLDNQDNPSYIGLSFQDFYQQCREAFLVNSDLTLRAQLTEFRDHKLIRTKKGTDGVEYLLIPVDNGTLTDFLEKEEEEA
inactive: erlotinib -0.004 | [1] -0.006 | [2] -0.006 | [3] 0.009 | [4] 0.015 | [5] 0.006 | [6] -0.022 | [7] 0 | [8] -0.024 | IRAK-1-4 Inhibitor I -0.034 | ibrutinib 0.012 | [9] -0.011 | ralimetinib 0.044 | [10] 0.032 | [11] -0.014 | [12] 0.016 | [13] -0.089 | [14] -0.005 | [15] -0.014 | [16] 0.021

NOSIP (UniProt Q9Y314)
Sequence of UniProt Q9Y314 (Q9Y314 whole entry, looked up): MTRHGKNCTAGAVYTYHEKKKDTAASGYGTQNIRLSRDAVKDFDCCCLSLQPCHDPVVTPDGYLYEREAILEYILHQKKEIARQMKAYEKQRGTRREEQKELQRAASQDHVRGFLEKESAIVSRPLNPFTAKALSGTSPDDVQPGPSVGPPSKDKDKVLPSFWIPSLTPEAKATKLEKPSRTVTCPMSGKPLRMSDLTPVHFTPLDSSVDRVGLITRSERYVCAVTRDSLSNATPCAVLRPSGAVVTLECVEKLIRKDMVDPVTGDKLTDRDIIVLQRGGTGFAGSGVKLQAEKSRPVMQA
inactive: erlotinib 0.012 | [1] -0.001 | [2] 0.023 | [3] 0.022 | [4] 0.011 | [5] 0.025 | [6] -0.019 | [7] 0.003 | [8] 0.022 | IRAK-1-4 Inhibitor I 0.01 | ibrutinib 0.028 | [9] 0.037 | ralimetinib 0 | [10] 0.009 | [11] -0.014 | [12] -0.009 | [13] 0 | [14] 0.047 | [15] 0.027 | [16] -0.009

NLRP2 (UniProt Q9NX02)
Sequence of UniProt Q9NX02 (Q9NX02 whole entry, looked up): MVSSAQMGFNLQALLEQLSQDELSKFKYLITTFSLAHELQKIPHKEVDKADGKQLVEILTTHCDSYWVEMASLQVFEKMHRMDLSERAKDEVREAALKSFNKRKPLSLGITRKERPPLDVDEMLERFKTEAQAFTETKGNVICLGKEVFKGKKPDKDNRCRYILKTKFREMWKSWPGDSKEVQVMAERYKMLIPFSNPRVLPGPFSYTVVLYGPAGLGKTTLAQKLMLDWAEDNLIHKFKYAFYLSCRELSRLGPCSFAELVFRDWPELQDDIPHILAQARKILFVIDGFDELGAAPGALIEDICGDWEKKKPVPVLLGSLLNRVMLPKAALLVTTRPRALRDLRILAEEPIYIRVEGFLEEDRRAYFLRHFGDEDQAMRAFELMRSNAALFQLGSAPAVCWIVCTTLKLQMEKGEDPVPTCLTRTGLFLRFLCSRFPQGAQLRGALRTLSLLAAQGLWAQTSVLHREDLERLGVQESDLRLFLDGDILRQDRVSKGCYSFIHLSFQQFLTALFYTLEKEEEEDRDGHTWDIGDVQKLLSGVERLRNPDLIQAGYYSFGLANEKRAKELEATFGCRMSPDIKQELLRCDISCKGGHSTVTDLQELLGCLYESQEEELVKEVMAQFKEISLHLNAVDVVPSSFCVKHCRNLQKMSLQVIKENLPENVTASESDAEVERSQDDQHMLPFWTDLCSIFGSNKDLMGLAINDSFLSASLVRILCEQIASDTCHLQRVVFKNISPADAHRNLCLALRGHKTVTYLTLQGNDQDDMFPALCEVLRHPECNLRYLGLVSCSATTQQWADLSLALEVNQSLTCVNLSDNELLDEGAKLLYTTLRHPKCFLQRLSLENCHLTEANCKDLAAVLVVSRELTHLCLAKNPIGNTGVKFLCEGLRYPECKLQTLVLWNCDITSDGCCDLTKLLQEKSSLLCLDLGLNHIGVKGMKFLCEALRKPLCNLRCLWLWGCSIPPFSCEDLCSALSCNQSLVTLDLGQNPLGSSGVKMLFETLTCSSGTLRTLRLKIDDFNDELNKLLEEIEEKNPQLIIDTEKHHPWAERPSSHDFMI
inactive: erlotinib 0.004 | [1] -0.015 | [2] -0.002 | [3] -0.005 | [4] -0.013 | [5] -0.002 | [6] -0.021 | [7] 0.01 | [8] -0.031 | IRAK-1-4 Inhibitor I -0.043 | ibrutinib -0.007 | [9] -0.007 | ralimetinib 0.036 | [10] 0.021 | [11] -0.008 | [12] 0.007 | [13] 0.009 | [14] 0.003 | [15] 0.021 | [16] 0.021

NUP160 (UniProt Q12769)
inactive: erlotinib 0.038 | [1] 0.041 | [2] -0.033 | [3] -0.006 | [4] 0.038 | [5] -0.012 | [6] -0.075 | [7] -0.029 | [8] 0.015 | IRAK-1-4 Inhibitor I -0.013 | ibrutinib 0.063 | [9] -0.007 | ralimetinib 0.062 | [10] 0.017 | [11] -0.021 | [12] 0.01 | [13] 0.005 | [14] 0.012 | [15] -0.021 | [16] 0.001

NACC1 (UniProt Q96RE7)
Sequence of UniProt Q96RE7 (Q96RE7 whole entry, looked up): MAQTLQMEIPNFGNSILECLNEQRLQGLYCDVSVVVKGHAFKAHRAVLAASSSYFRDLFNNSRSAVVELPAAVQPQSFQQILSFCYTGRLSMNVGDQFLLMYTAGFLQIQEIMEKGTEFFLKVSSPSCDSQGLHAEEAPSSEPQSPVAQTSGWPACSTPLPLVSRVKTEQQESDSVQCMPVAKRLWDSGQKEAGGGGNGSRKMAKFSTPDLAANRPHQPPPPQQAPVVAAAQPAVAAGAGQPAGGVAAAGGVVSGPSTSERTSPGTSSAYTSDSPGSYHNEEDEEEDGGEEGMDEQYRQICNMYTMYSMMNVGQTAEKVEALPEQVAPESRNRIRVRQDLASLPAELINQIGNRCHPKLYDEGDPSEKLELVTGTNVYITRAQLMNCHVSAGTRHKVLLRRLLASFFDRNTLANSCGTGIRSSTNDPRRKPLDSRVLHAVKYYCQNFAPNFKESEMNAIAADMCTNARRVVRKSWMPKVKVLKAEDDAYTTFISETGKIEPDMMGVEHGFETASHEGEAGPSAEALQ
inactive: erlotinib -0.006 | [1] 0.038 | [2] 0.036 | [3] -0.023 | [4] -0.004 | [5] 0.01 | [6] -0.011 | [7] 0.023 | [8] -0.014 | IRAK-1-4 Inhibitor I 0.009 | ibrutinib -0.015 | [9] -0.001 | ralimetinib 0.009 | [10] -0.003 | [11] -0.014 | [12] 0.039 | [13] -0.016 | [14] -0.022 | [15] 0.009 | [16] -0.022

OTC (UniProt P00480)
Sequence of UniProt P00480 (P00480 whole entry, looked up): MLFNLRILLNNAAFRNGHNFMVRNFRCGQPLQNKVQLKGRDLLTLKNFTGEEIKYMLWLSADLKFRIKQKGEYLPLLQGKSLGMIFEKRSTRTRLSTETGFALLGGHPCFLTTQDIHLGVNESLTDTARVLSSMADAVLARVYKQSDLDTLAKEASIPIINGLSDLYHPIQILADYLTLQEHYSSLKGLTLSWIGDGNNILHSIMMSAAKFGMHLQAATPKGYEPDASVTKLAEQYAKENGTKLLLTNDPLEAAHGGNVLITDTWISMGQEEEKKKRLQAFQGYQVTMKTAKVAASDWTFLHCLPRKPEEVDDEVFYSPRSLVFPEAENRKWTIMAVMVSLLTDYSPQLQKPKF
inactive: erlotinib 0.09 | [1] 0.138 | [2] -0.096 | [3] -0.121 | [4] -0.049 | [5] -0.074 | [6] -0.069 | [7] -0.074 | [8] -0.095 | IRAK-1-4 Inhibitor I 0.125 | ibrutinib -0.089 | [9] 0.001 | ralimetinib 0.065 | [10] -0.18 | [11] 0.017 | [12] -0.055 | [13] 0.065 | [14] 0.156 | [15] -0.034 | [16] -0.004

NELFA (UniProt Q9H3P2)
Sequence of UniProt Q9H3P2 (Q9H3P2 whole entry, looked up): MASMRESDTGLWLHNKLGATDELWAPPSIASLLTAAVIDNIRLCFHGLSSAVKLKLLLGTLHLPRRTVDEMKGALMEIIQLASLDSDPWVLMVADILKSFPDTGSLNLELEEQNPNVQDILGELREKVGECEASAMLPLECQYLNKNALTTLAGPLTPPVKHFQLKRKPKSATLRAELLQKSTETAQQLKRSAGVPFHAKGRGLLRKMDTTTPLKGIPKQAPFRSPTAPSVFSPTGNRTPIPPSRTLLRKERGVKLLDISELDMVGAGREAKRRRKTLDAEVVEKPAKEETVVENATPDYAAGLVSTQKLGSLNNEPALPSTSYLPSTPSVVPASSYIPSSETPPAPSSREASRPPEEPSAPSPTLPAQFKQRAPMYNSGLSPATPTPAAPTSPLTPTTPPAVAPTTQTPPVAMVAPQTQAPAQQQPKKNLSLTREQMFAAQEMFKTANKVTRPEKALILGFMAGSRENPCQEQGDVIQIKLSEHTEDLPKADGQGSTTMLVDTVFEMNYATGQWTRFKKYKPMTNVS
inactive: erlotinib -0.04 | [1] -0.018 | [2] 0.002 | [3] 0.047 | [4] 0.007 | [5] 0.007 | [6] -0.009 | [7] 0.011 | [8] -0.001 | IRAK-1-4 Inhibitor I -0.017 | ibrutinib 0 | [9] 0.001 | ralimetinib -0.038 | [10] 0.003 | [11] -0.012 | [12] 0.008 | [13] 0.008 | [14] -0.022 | [15] -0.04 | [16] -0.024

NIFK (UniProt Q9BYG3)
Sequence of UniProt Q9BYG3 (Q9BYG3 whole entry, looked up): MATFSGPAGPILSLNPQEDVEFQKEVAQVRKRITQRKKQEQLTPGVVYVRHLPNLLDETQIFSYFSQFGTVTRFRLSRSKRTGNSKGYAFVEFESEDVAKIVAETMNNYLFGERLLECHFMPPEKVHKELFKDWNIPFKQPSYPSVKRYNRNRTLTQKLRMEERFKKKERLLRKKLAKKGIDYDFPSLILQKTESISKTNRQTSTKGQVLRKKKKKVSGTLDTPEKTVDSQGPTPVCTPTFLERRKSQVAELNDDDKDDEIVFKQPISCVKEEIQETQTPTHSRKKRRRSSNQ
inactive: erlotinib 0 | [1] -0.05 | [2] -0.01 | [3] -0.009 | [4] 0.032 | [5] 0.038 | [6] 0.01 | [7] -0.02 | [8] -0.005 | IRAK-1-4 Inhibitor I -0.042 | ibrutinib 0.02 | [9] -0.039 | ralimetinib 0.022 | [10] 0.002 | [11] -0.001 | [12] 0.016 | [13] -0.035 | [14] -0.005 | [15] 0.016 | [16] 0.032

MTFP1 (UniProt Q9UDX5)
Sequence of UniProt Q9UDX5 (Q9UDX5 whole entry, looked up): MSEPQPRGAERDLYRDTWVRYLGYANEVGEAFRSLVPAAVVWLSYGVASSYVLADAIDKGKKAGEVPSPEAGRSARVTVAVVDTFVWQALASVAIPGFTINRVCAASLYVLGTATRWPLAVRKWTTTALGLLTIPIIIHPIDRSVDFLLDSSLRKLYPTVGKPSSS
inactive: erlotinib -0.006 | [1] 0.092 | [2] 0.035 | [3] 0.041 | [4] -0.043 | [5] -0.003 | [6] 0.081 | [7] -0.044 | [8] 0.044 | IRAK-1-4 Inhibitor I -0.058 | ibrutinib 0.097 | [9] -0.065 | ralimetinib -0.017 | [10] 0.079 | [11] -0.058 | [12] 0.018 | [13] 0.009 | [14] -0.011 | [15] -0.048 | [16] -0.001
